In the library only some 19% were active in any assay of this set; here they are far more common.
HT1080 IDH1KD tx – kills HT-1080 cells with IDH1 knockdown. HT-1080 IDH1 knockdown viability, ATP luminescence, 48 h. Potency, µM (doses to about 46.1 µM), inactives show top-dose activity, negative = toxicity, usual class: cytotoxic. 360,000 compounds, 2% hits. AID 686971;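 also: potency is read from the fitted curve at half-maximal effect; 0% = DMSO wells and -100% = cell-free medium wells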
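Luminescent ATP read-out (CellTiter-Glo, 10 min at room temperature) after 48 h compound exposure at 37 °C gave viability of IDH1-knockdown HT-1080 cells. Activity was normalised to DMSO and cell-free wells, then fitted as concentration-response curves.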
DT40 TDP1 no CPT – qHTS for Inhibitors of human tyrosyl-DNA phosphodiesterase 1 (TDP1): qHTS in cells in absence of CPT; 420,000 compounds, 15% hits; DT40 Tdp1-/- hTDP1 cells, no CPT, ATP luminescence, 48 h; AID 686978, 2013; Potency, µM (top dose mostly 46.2 µM), without a hit: at the highest dose activity change, negative = growth inhibition, hits mostly inhibitors; also: potency is read from the fitted curve at half-maximal effect; nearly all actives have a fitted effect of over 55% in size
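Compound effects on proliferation are scored in DT40 Tdp1-/-;hTDP1 cells in the absence of CPT. ATP levels (CellTiter-Glo luminescence) are recorded after a ≥48 hr, 37 °C incubation.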
IL-1B inflam inh – blocks inflammasome-driven IL-1 beta release; THP-1 LPS/ATP IL-1B secretion, AlphaLISA, 16 h; stronger effect = lower value; activity change, % at 57.5 µM; 360,000 compounds, 4.7% hits; AID 743279; in the data active = activity change below about -50%; inconclusive = mostly about -30% to -49%
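Secreted IL-1B measured by AlphaLISA bead assay after 16 h compound exposure of THP-1 cells; compounds (final up to 57.5 uM) added 1 h before LPS (250 ng/mL) and ATP (1.25 mM) stimulation; lower signal means less secretion.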
ELG1 repair inh – blocks ELG1-dependent DNA repair in HEK293T cells; HEK293T ELG1-luciferase reporter, luminescence, 16 h; DNA damage induced by 5-fluorouridine; Potency, µM (top dose mostly 46.1 µM), inactives show at the top dose activity change, negative = inhibition, most hits filed as inhibitors; 330,000 compounds, 2.3% hits; AID 504467; also: potency is read from the fitted curve at half-maximal effect; nearly all actives have a fitted effect of over 55% in size
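Reporter activity after DNA damage by 5-fluorouridine is monitored. Compound-treated cells incubate 16 hr at 37 °C, then ONE-Glo is added for 30 min before luminescence reading.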
TDP1 cell CPT – growth inhibition of DT40 Tdp1-/-;hTDP1 cells with camptothecin (screen for TDP1 inhibitors); chicken DT40 Tdp1-/-;hTDP1 cells + 20 nM CPT, ATP luminescence, 48 h; Potency, µM (titrated, usually from 46.2 µM), for the others: at the top dose activity change, negative = growth inhibition, most hits filed as inhibitors; 420,000 compounds, 12% hits; also: potency is read from the fitted curve at half-maximal effect; nearly all actives have a fitted effect of over 55% in size
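Cell growth measured by CellTiter-Glo luminescence after a minimum 48 h, 37 C compound exposure with 20 nM CPT in Tdp1-knockout DT40 cells stably expressing hTDP1, seeded 400/well; qHTS titration format.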
HT1080-NT tox – kills 2HG-producing HT-1080-NT fibrosarcoma cells | HT-1080-NT fibrosarcoma viability, CellTiter-Glo ATP luminescence, 48 h | 360,000 compounds, 1.6% hits | Potency, µM (highest dose often 46.1 µM), for the others: top-dose activity, negative = less viability, usual class: cytotoxic | AID 686970;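 also: NT is the 2HG producing partner of a matched IDH1 knockdown line; potency is read from the fitted curve at half-maximal effect; 0% = DMSO-treated cells and -100% = media-only wells without cells; nearly all actives have a fitted effect of over 55% in size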
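HT-1080-NT; 750 cells/well; 5% FBS RPMI; 48 h compound, 37 degrees C; CellTiter-Glo luminescence; curve fitting and curve-class assignment.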
Starred values were filed as active, the others as inactive; ? = inconclusive; . = not tested or not shown; [ ] = dose if it differs, or a comment. Unless noted, calls follow the shape of the dose curve; as a rule, active = well fitted curve in the direction sought with a large enough effect; inconclusive = small, poorly fitted or top-dose-only effect, or another doubt; inactive = no such curve, though single readings can be large; an effect the other way counts as inactive or inconclusive. Unless noted, % is scaled to controls: 0 for no effect and ±100 for the full control effect.

SMILES | HT1080 IDH1KD tx | DT40 TDP1 no CPT | IL-1B inflam inh | ELG1 repair inh | TDP1 cell CPT | HT1080-NT tox
CC1=NN(C(N)=S)C(=O)C1N=Nc1cccc(Cl)c1C (centres undefined) | -28% | 8.2µM* | 13 | ? | 13µM* | -10%
Cc1cccc(CNc2ncnc3ccc(-c4ccc(C(=O)N(C)C)cc4)cc23)c1 | . | 26µM* | . | . | ? | .
CCOC(=O)N1CCN(c2nc3ccc(C)cc3n3cnnc23)CC1 | 0% | -17% | -10 | 26% | -27% | 2%
COCc1cccc(-c2csc(C(O)c3ccccc3)n2)c1 (centres undefined) | ? | ? | 8 | . | ? | ?
COc1cc2c(cc1OC)C(=O)OC2 | . | 17% | . | . | 1% | .
Cc1cccc(C)c1Cn1c(C)c(C(=O)NCc2ccc(C#N)cc2)sc1=O | ? | 18µM* | -8 | . | ? | ?
CN(C)CCCNC(=O)C[C@H]1C[C@H](C(=O)N2CCOCC2)[C@@]2(C)c3[nH]c4cc(-c5ccco5)ccc4c3CCN2C1=O | -3% | -6% | -21 | -1% | ? | -11%
CCCCn1c(N)c(N(C)C(=O)c2cc3c(s2)CCCCC3)c(=O)[nH]c1=O | 1% | 8% | -7 | 24% | -1% | 11%
Cc1noc(C)c1COc1ccc(C(=O)N2CCN(S(=O)(=O)c3cccc(F)c3)CC2)cc1 | -9% | -30% | 4 | ? | -22% | -6%
Cc1c(C(=O)N2CCCC2)oc2c1-c1nn(CC(=O)NCCCN3CCCCC3)cc1CC2 | 10% | 2% | -27 | ? | -2% | 1%
C[N+]1(CC(=O)c2ccc(F)cc2)CCc2ccccc2C1 (centres undefined) | . | -21% | . | . | -11% | .
COc1ccc(-n2nnc3c(=O)n(CC(=O)Nc4cc(C)on4)cnc32)cc1OC | -24% | -11% | 12 | -8% | 0% | ?
COc1ccc(C)cc1S(=O)(=O)NCC(c1cccnc1)N1CCc2ccccc2C1 (centres undefined) | -4% | -12% | 4 | ? | -28% | -5%
Cc1ccc(N2C(S)=C(C#N)C(=O)NC2c2ccco2)cc1 (centres undefined) | 0% | ? | 39 | 25% | 23µM* | ?
COc1ccc(S(=O)(=O)N(C(=O)C(C)C)c2ccc3oc(=O)sc3c2)cc1 | ? | 16µM* | 50 | ? | 10µM* | ?
COc1ccc(CNC(=O)c2cccc(-n3cnc4cccnc43)c2C)cc1 | . | -16% | . | . | -29% | .
O=C(N/N=C/c1ccc[nH]1)c1sc2ccccc2c1Cl | ? | 13µM* | 37 | ? | 13µM* | ?
Cc1cccc2nc(CSc3nc4ccccc4[nH]3)cn12 | -1% | -15% | -66* | ? | 19% | 4%
CCOc1ccc(CCNC(=O)c2cccc(-n3c(C)nc4cccnc43)c2)cc1 | . | 16µM* | . | . | 23µM* | .
Cc1cc(C(=O)N2CCC2(C)C(=O)NCCC#N)nn1C (centres undefined) | 11% | 25% | 0 | . | 6% | -2%
CCN(CC)C(=O)/C(=C\c1ccc(Br)cc1)NC(=O)c1ccccc1OC | -3% | 15µM* | 9 | 0% | ? | 2%
Cc1oc(-c2cccc(Cl)c2)nc1CN1CCC(C(=O)NCC2CCCO2)CC1 (centres undefined) | 0% | -1% | -8 | -13% | -14% | -5%
Cc1c(C(=O)NCc2cccc(Cl)c2)sc(=O)n1Cc1ccc(C(=O)N(C)C)cc1 | -8% | ? | -12 | . | 16µM* | -16%
CCC(C)NC(=O)Cn1c(=O)n(-c2ccc(OC)c(OC)c2)c(=O)c2ccccc21 (centres undefined) | . | 17% | . | . | 3% | .
CCOC(=O)c1c(C)[nH]c(C(=O)OCc2ccccc2)c1C | -7% | ? | -3 | ? | -22% | 11%
SMILES | HT1080 IDH1KD tx | DT40 TDP1 no CPT | IL-1B inflam inh | ELG1 repair inh | TDP1 cell CPT | HT1080-NT tox
Cc1cccc(/C=N\N=C\c2cccc(C)c2)c1 | 0% | ? | -10 | ? | -18% | 12%
COc1ccc(N2C(=S)N=C(Nc3cccc(C)c3)C23CCCCC3)cc1 | -10% | -26% | -7 | 7% | 6.5µM* | -4%
COc1ccc(-c2cc3nc(C)cc(N4CCN(C(=O)c5cccnc5)CC4)n3n2)cc1 | -2% | 23µM* | -19 | . | ? | -1%
O=C1CS(=O)(=O)N(Cc2cccc(F)c2)c2ccc(Br)cc21 | ? | ? | -2 | ? | ? | ?
C=C(C)Cn1c2ccc(NC(=O)NCCc3ccccc3)cc2c(=O)n1C | 9% | -15% | -3 | . | -13% | 8%
CN1CCN(C(=O)CCn2c(=O)c3cccn3c3cccnc32)CC1 | 5% | 2% | 20 | 10% | 2% | 10%
CC(=NNC(=O)c1cccc(S(=O)(=O)N2CCOCC2)c1)c1ccccc1 | 5% | 19% | 0 | ? | -12% | 1%
CC(Sc1ncnc2sc(-c3ccccc3)cc12)C(=O)N1CCNC1=O (centres undefined) | 0% | ? | -15 | ? | 18µM* | 9%[9.24 µM]
CCN1C(=O)[C@H]2[C@@H](c3ccc(-c4ccccc4)cc3)N3CCC[C@@]3(C(=O)OC)[C@H]2C1=O | 14% | 18µM* | -15 | ? | ? | 13%
Cc1cccc(OCCCCn2c(CO)nc3ccccc32)c1 | -5% | ? | -2 | -4% | ? | -11%
COc1cccc(CN(Cc2ccco2)S(=O)(=O)c2ccc(S(=O)(=O)NCc3ccccc3)cc2)c1OC | -11% | ? | -16 | 12µM* | 29µM* | 1%
CN(Cc1nc2ccccc2c(=O)[nH]1)C(=O)c1cccc(S(=O)(=O)N2CCCC2)c1 | -2% | 7% | 9 | -1% | -17% | -1%
COc1ccc(NC(=O)c2ccco2)cc1NC(=O)C(C)Oc1ccc(Cl)cc1Cl (centres undefined) | . | 6.5µM* | . | . | 9.2µM* | .
Cc1ccc2c(=O)cc(C(=O)Nc3c(C(=O)c4ccccc4)oc4ccccc34)oc2c1 | . | 2% | . | . | -9% | .
COCCNc1nc2cc(-c3ccccc3)sc2c(=O)n1C | -7% | ? | 6 | . | ? | -5%
C[C@H](CO)N1C[C@H](C)[C@@H](CN(C)C(=O)Nc2ccc(C(F)(F)F)cc2)Oc2c(cccc2N(C)C)C1=O | 0% | 23µM* | 12 | 10% | ? | 0%

Compound activity from PubChem.
